Assay results from PubChem BioAssay AID1159580 (chemical genetic matrix, 2015).
Hit rate of the full screen: of about 5,500 compounds, about 2,000 (36%) were called active. Roughly 18% stayed inconclusive and do not appear here. Cut-off read from the data, not from the text of the source: active = normalized growth mostly below about 0.91 (no sharp cut-off); inconclusive = no clear call, values can overlap the other calls; inactive = mostly above about 0.92. The list shows a part of the results.

Experiment: chemical genetic growth profiling, strain panel (AID 1159580);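 note: tested at 20 µM; growth read once vehicle control cultures reached saturation at 30 °C; 1 = growth at the plate median or of vehicle wells; lower values mean less growth of the strain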
Settings: growth OD

Measured: normalized growth

CCCc1nc2c(C)cc(-c3nc4ccccc4n3C)cc2n1Cc1ccc(-c2ccccc2C(=O)O)cc1
inactive: S. cerevisiae deletion strains, locus YJR043C, strain POL32, hits give low values 0.991 | S. cerevisiae deletion strains, locus YJR066W, strain TOR1, hits give low values 0.952 | S. cerevisiae deletion strains, locus YKL068W, hits give low values 1.01 | S. cerevisiae deletion strains, locus YKL160W, strain elf1, hits give low values 1.03 | S. cerevisiae deletion strains, locus YKL190W, strain CNB1, hits give low values 1 | S. cerevisiae deletion strains, locus YKR001C, strain vps1, hits give low values 1.02 | S. cerevisiae deletion strains, locus YKR026C, strain gcn3, hits give low values 1.02 | S. cerevisiae deletion strains, locus YKR091W, strain srl3, hits give low values 1.01 | S. cerevisiae deletion strains, locus YLL001W, strain dnm1, hits give low values 1.01 | S. cerevisiae deletion strains, locus YLL026W, hits give low values 1 | S. cerevisiae deletion strains, locus YLL041C, strain sdh2, hits give low values 1.01 | S. cerevisiae deletion strains, locus YLR027C, strain aat2, hits give low values 1 | S. cerevisiae deletion strains, locus YLR039C, strain RIC1, hits give low values 0.975 | S. cerevisiae deletion strains, locus YLR058C, strain SHM2, hits give low values 1 | S. cerevisiae deletion strains, locus YLR102C, strain apc9, hits give low values 1 | S. cerevisiae deletion strains, locus YLR113W, strain HOG1, hits give low values 1 | S. cerevisiae deletion strains, locus YLR221C, strain rsa3, hits give low values 0.994 | S. cerevisiae deletion strains, locus YLR258W, strain gsy2, hits give low values 1.01 | S. cerevisiae deletion strains, locus YLR262C, strain YPT6 (second series), hits give low values 0.975 | S. cerevisiae deletion strains, locus YLR262C, strain YPT6, hits give low values 0.998 | S. cerevisiae deletion strains, locus YLR268W, strain sec22, hits give low values 1 | S. cerevisiae deletion strains, locus YLR320W, strain mms22, hits give low values 0.983 | S. cerevisiae deletion strains, locus YLR330W, strain CHS5, hits give low values 1 | S. cerevisiae deletion strains, locus YLR342W, strain FKS1 (second series), hits give low values 1 | S. cerevisiae deletion strains, locus YLR342W, strain FKS1, hits give low values 1 | S. cerevisiae deletion strains, locus YLR357W, strain rsc2, hits give low values 1.03 | S. cerevisiae deletion strains, locus YLR370C, strain arc18, hits give low values 1.01 | S. cerevisiae deletion strains, locus YLR371W, strain rom2, hits give low values 1 | S. cerevisiae deletion strains, locus YLR384C, strain iki3, hits give low values 1.03 | S. cerevisiae deletion strains, locus YLR418C, strain cdc73, hits give low values 1 | S. cerevisiae deletion strains, locus YML016C, strain PPZ1, hits give low values 0.997 | S. cerevisiae deletion strains, locus YML032C, strain rad52, hits give low values 1 | S. cerevisiae deletion strains, locus YML120C, strain ndi1, hits give low values 1 | S. cerevisiae deletion strains, locus YML124C, strain tub3, hits give low values 0.998 | S. cerevisiae deletion strains, locus YMR058W, strain fet3, hits give low values 1.01 | S. cerevisiae deletion strains, locus YMR078C, strain ctf18, hits give low values 1.02 | S. cerevisiae deletion strains, locus YMR125W, strain sto1, hits give low values 0.99 | S. cerevisiae deletion strains, locus YMR129W, hits give low values 1.01 | S. cerevisiae deletion strains, locus YMR205C, strain PFK2, hits give low values 1 | S. cerevisiae deletion strains, locus YMR223W, strain ubp8, hits give low values 1.03 | S. cerevisiae deletion strains, locus YMR231W, strain pep5, hits give low values 1.02 | S. cerevisiae deletion strains, locus YMR263W, strain SAP30, hits give low values 0.994 | S. cerevisiae deletion strains, locus YMR307W, strain GAS1, hits give low values 0.995 | S. cerevisiae deletion strains, locus YNL067W, strain RPL9B, hits give low values 0.992 | S. cerevisiae deletion strains, locus YNL071W, strain lat1, hits give low values 1.01 | S. cerevisiae deletion strains, locus YNL128W, strain TEP1, hits give low values 1.01 | S. cerevisiae deletion strains, locus YNL183C, strain NPR1, hits give low values 0.969 | S. cerevisiae deletion strains, locus YNL209W, strain ssb2, hits give low values 1 | S. cerevisiae deletion strains, locus YNL233W, strain BNI4, hits give low values 0.985 | S. cerevisiae deletion strains, locus YNL248C, strain rpa49, hits give low values 1.02 | S. cerevisiae deletion strains, locus YNL250W, strain rad50, hits give low values 1.03 | S. cerevisiae deletion strains, locus YNL271C, strain bni1, hits give low values 1.02 | S. cerevisiae deletion strains, locus YNL298W, strain CLA4, hits give low values 1.02 | S. cerevisiae deletion strains, locus YNL307C, strain MCK1, hits give low values 1.01 | S. cerevisiae deletion strains, locus YNL322C, strain KRE1 (second series), hits give low values 0.976 | S. cerevisiae deletion strains, locus YNR049C, strain mso1, hits give low values 1.02 | S. cerevisiae deletion strains, locus YNR052C, strain pop2, hits give low values 1.01 | S. cerevisiae deletion strains, locus YOL006C, strain TOP1, hits give low values 0.995 | S. cerevisiae deletion strains, locus YOL012C, strain htz1 0.863 | S. cerevisiae deletion strains, locus YOL147C, strain pex11, hits give low values 1.01 | S. cerevisiae deletion strains, locus YOR001W, strain rrp6, hits give low values 0.99 | S. cerevisiae deletion strains, locus YOR061W, strain CKA2, hits give low values 0.996 | S. cerevisiae deletion strains, locus YOR069W, strain VPS5, hits give low values 1.01 | S. cerevisiae deletion strains, locus YOR070C, strain gyp1, hits give low values 1.01 | S. cerevisiae deletion strains, locus YOR080W, strain dia2, hits give low values 1.01 | S. cerevisiae deletion strains, locus YOR083W, strain WHI5, hits give low values 1.01 | S. cerevisiae deletion strains, locus YOR106W, strain vam3, hits give low values 1.03 | S. cerevisiae deletion strains, locus YOR136W, strain idh2, hits give low values 1.01 | S. cerevisiae deletion strains, locus YOR144C, strain elg1, hits give low values 1.01 | S. cerevisiae deletion strains, locus YOR184W, strain ser1, hits give low values 0.999 | S. cerevisiae deletion strains, locus YOR231W, strain MKK1, hits give low values 0.998 | S. cerevisiae deletion strains, locus YOR265W, strain rbl2, hits give low values 1.01 | S. cerevisiae deletion strains, locus YOR270C, strain vph1, hits give low values 0.954 | S. cerevisiae deletion strains, locus YOR290C, strain snf2, hits give low values 1.01 | S. cerevisiae deletion strains, locus YOR316C, strain cot1, hits give low values 0.999 | S. cerevisiae deletion strains, locus YPL051W, strain arl3, hits give low values 1.01 | S. cerevisiae deletion strains, locus YPL055C, strain LGE1, hits give low values 0.974 | S. cerevisiae deletion strains, locus YPL078C, strain atp4, hits give low values 1.01 | S. cerevisiae deletion strains, locus YPL106C, strain sse1, hits give low values 0.996 | S. cerevisiae deletion strains, locus YPL240C, strain hsp82, hits give low values 1.01 | S. cerevisiae deletion strains, locus YPL256C, strain CLN2, hits give low values 0.969 | S. cerevisiae deletion strains, locus YPR119W, strain clb2, hits give low values 1 | S. cerevisiae deletion strains, locus YPR141C, strain kar3, hits give low values 1.01 | S. cerevisiae deletion strains, locus YPR163C, strain tif3, hits give low values 0.997 | S. cerevisiae deletion strains, locus YPR167C, strain met16, hits give low values 1.01 | S. cerevisiae deletion strains, strain wtn01, hits give low values 1.05 | S. cerevisiae strains, strain wild type, hits give low values 1
active: S. cerevisiae deletion strains, locus YKL085W, strain MDH1 (second series), hits give low values 1.08 [resistant] | S. cerevisiae deletion strains, locus YKL085W, strain MDH1, hits give low values 1.08 [resistant]
